Measurements: the supplement of paper PMC9492666
Where a name gives a salt, the structure may show the parent alone.

Key:
[1] = tested on: HCC1937; assay: relative cell viability, compound + erastin, vs DMSO (fraction of DMSO control); higher = less growth inhibition; conditions: 72 h
[2] = tested on: MDA-MB-231; assay: as above; conditions: 72 h
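Note: viability read by CCK-8 kit in 96-well plates, part of a combination screen pairing lipid-metabolism-targeting compounds with erastin.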

| Compound | relative cell viability [1] | relative cell viability [2] |
| --- | --- | --- |
| NC(=O)c1cccc(-c2cccc(OC(=O)NC3CCCCC3)c2)c1 + CCOc1ccccc1-n1c(C(C)N2CCN(C(=O)COc3ccc(Cl)cc3)CC2)nc2ccccc2c1=O [erastin] | 0.756 | 0.568 |
| O=C(c1c2ccccc2cc2ccccc12)N1CCC(N2CCC[C@@H](C(=O)N3CCOCC3)C2)CC1 + CCOc1ccccc1-n1c(C(C)N2CCN(C(=O)COc3ccc(Cl)cc3)CC2)nc2ccccc2c1=O [erastin] | 0.514 | 0.483 |
| C[C@H](CCC(=O)O)[C@H]1CC[C@H]2[C@@H]3CC[C@@H]4C[C@H](O)CC[C@]4(C)[C@H]3CC[C@]12C [Lithocholic acid] + CCOc1ccccc1-n1c(C(C)N2CCN(C(=O)COc3ccc(Cl)cc3)CC2)nc2ccccc2c1=O [erastin] | 0.832 | 0.688 |
| CC[C@@H]1/C=C(\C)C[C@H](C)C[C@H](OC)[C@H]2O[C@@](O)(C(=O)C(=O)N3CCCC[C@H]3C(=O)O[C@H](/C(C)=C/[C@@H]3CC[C@@H](O)[C@H](OC)C3)[C@H](C)[C@@H](O)CC1=O)[C@H](C)C[C@@H]2OC [Ascomycin] + CCOc1ccccc1-n1c(C(C)N2CCN(C(=O)COc3ccc(Cl)cc3)CC2)nc2ccccc2c1=O [erastin] | 0.086 | 0.303 |
| O=C(CCCCCCCC(=O)NCCO)NCCO [Adelmidrol] + CCOc1ccccc1-n1c(C(C)N2CCN(C(=O)COc3ccc(Cl)cc3)CC2)nc2ccccc2c1=O [erastin] | 0.701 | 0.73 |
| COc1cc(C(C)=O)ccc1O [Acetovanillone] + CCOc1ccccc1-n1c(C(C)N2CCN(C(=O)COc3ccc(Cl)cc3)CC2)nc2ccccc2c1=O [erastin] | 0.508 | 0.666 |
| CN(CCOc1ccc(CC2SC(=O)NC2=O)cc1)c1ccccn1 (configuration not stated) [Rosiglitazone maleate] + CCOc1ccccc1-n1c(C(C)N2CCN(C(=O)COc3ccc(Cl)cc3)CC2)nc2ccccc2c1=O [erastin] | 0.824 | 0.965 |
| CSc1ccc(C(=O)/C=C/c2cc(C)c(OC(C)(C)C(=O)O)c(C)c2)cc1 [Elafibranor] + CCOc1ccccc1-n1c(C(C)N2CCN(C(=O)COc3ccc(Cl)cc3)CC2)nc2ccccc2c1=O [erastin] | 0.858 | 0.602 |
| NC(N)=N/N=C/c1cccc(Cl)c1Cl [Raphin1 acetate] + CCOc1ccccc1-n1c(C(C)N2CCN(C(=O)COc3ccc(Cl)cc3)CC2)nc2ccccc2c1=O [erastin] | 0.718 | 0.588 |
| N[C@@H](Cc1c[nH]cn1)C(=O)O [histidine] + CCOc1ccccc1-n1c(C(C)N2CCN(C(=O)COc3ccc(Cl)cc3)CC2)nc2ccccc2c1=O [erastin] | 0.592 | 0.706 |
| Cc1nc2c([nH]1)c(=O)n(C)c(=O)n2Cc1ccco1 [Furafylline] + CCOc1ccccc1-n1c(C(C)N2CCN(C(=O)COc3ccc(Cl)cc3)CC2)nc2ccccc2c1=O [erastin] | 0.672 | 0.767 |
| CS(=O)(=O)c1ccc(-c2nnc(/C=C/c3nnc(-c4ccc(C#N)cc4)o3)n2-c2ccccc2Cl)nc1 + CCOc1ccccc1-n1c(C(C)N2CCN(C(=O)COc3ccc(Cl)cc3)CC2)nc2ccccc2c1=O [erastin] | 0.735 | 0.668 |
| O=C(c1ccc(NS(=O)(=O)c2cccc3cccnc23)cc1)N1CCN(CC2CC2)CC1 [Mitapivat] + CCOc1ccccc1-n1c(C(C)N2CCN(C(=O)COc3ccc(Cl)cc3)CC2)nc2ccccc2c1=O [erastin] | 0.596 | 0.638 |
| CC(C)[C@H](N=C(NS(=O)(=O)c1ccc(Cl)cc1)N1C[C@H](c2ccccc2)C(c2ccc(Cl)cc2)=N1)C(N)=O + CCOc1ccccc1-n1c(C(C)N2CCN(C(=O)COc3ccc(Cl)cc3)CC2)nc2ccccc2c1=O [erastin] | 0.483 | 0.429 |
| CC[C@H](C)C(=O)O[C@H]1C[C@@H](C)C=C2C=C[C@H](C)[C@H](CC[C@@H]3C[C@@H](O)CC(=O)O3)[C@H]21 [Lovastatin] + CCOc1ccccc1-n1c(C(C)N2CCN(C(=O)COc3ccc(Cl)cc3)CC2)nc2ccccc2c1=O [erastin] | 0.804 | 0.569 |
| CCc1c(C(=O)C(N)=O)c2c(OCC(=O)O)cccc2n1Cc1ccccc1 [Varespladib] + CCOc1ccccc1-n1c(C(C)N2CCN(C(=O)COc3ccc(Cl)cc3)CC2)nc2ccccc2c1=O [erastin] | 0.547 | 0.652 |
